SKKanGAS inh: SKKanGAS growth inhibition. S. pyogenes SKKanGAS, kanamycin growth, BacTiter-Glo, 6 h. inhibition, % at 7.5 µM. hit rate 1.3% among 300,000;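 active = mean replicate score, as percent of positive control median, at least 50; inconclusive = mean below 50 but one replicate at or above 50; inactive = mean and every replicate below 50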;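 also: strain carries kanamycin resistance gene driven by streptokinase promoter and grows in 40 µg/ml kanamycin; loss of luminescence reflects streptokinase promoter inhibition or plain growth inhibition; 0% = median of DMSO wells and 100% = positive control at its reference dose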
TIM10 inh: inhibits growth of TIM10 yeast strain; S. cerevisiae TIM10 strain growth, BacTiter-Glo luminescence, 24 h; inhibition, % at 10 µM; hit rate 1.4% among 330,000; AID 463195;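 active = inhibition of 40% or more at the single tested concentration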;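 also: wild-type TIM10 isogenic control strain grown at permissive 25 °C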
tim10-1 inh: inhibits growth of tim10-1 mutant yeast; S. cerevisiae tim10-1 ts strain growth, BacTiter-Glo, 24 h; inhibition, % at 20 µM; hit rate 2.2% among 330,000; AID 463190;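 active = inhibition of at least 40%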;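 also: mutant grown at 25 °C; 0% = DMSO wells with yeast and 100% = wells holding no yeast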
tim23-1 inh: inhibits growth of tim23-1 mutant yeast | S. cerevisiae tim23-1 growth, BacTiter-Glo luminescence, 24 h | hit rate 1.3% among 330,000 | inhibition, % at 20 µM;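 active = growth inhibition of the mutant yeast at or above 50%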;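 also: temperature-sensitive mutant grown at 25 °C; plate controls were DMSO-treated mutant yeast for no effect and medium wells lacking yeast for full effect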
Calb FLC: C. albicans growth modulation with fluconazole. C. albicans CaCi-2 (fluconazole-resistant clinical isolate) + fluconazole, Alamar Blue growth, 48 h. growth inhibition, % (no concentration beside the values). hit rate 0.57% among 300,000. AID 1979;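 active = growth inhibition above about 58% in most replicates, limit read from the data, passing the limit was not always enough; inconclusive = exactly half the replicates above a set limit; inactive = most replicates below a set limit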;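 also: all wells also contain fluconazole at 8 µg/ml as a sub-toxic cotreatment; 0% = median of DMSO wells and 100% = median of geldanamycin control wells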
PfHsp90 yeast 2: growth inhibition of yeast expressing Plasmodium Hsp90; S. cerevisiae expressing PfHsp90, BacTiter-Glo ATP, 48 h; yeast lacking PDR1 and PDR3 efflux regulators; AID 504621; inhibition, % at 9.4 µM; hit rate 0.32% among 310,000;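 active = every replicate shows inhibition above about 80%, whatever the replicate mean, limit read from the data; inconclusive = mean inhibition reaches the set limit but some replicate falls short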;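 also: 0% = DMSO neutral controls and 100% = 20 µM radicicol positive controls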
tim10-1 conf: confirmation of tim10-1 mutant yeast growth inhibitors. shares compounds with tim10-1 inh. S. cerevisiae tim10-1 ts strain growth, BacTiter-Glo, 24 h. inhibition, % at 20 µM. hit rate 56% among 7,400. AID 463213;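 active = inhibition of yeast growth at or above a set limit in either of two repeat tests at 20 µM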;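 also: tim10-1 mutant grown at permissive 25 °C to find synthetic lethal compounds; 0% = DMSO yeast wells and 100% = medium wells without yeast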
TIM10 conf: TIM10 yeast growth inhibition, confirmed; S. cerevisiae tim10 strain growth, BacTiter-Glo luminescence, 24 h; inhibition, % at 10 µM; shares compounds with TIM10 inh; AID 463215; hit rate 63% among 4,600;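 active = inhibition of yeast growth at or above a set limit in either of two replicates at 10 µM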;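 also: this counterscreen used the strain with wild-type TIM10; 0% = yeast with DMSO and 100% = medium wells lacking yeast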
Starred values were filed as active, the others as inactive; ? = inconclusive; nt = no result given. Compounds with a hit are over-represented: about 4.7% of the library has one in this group of screens.

SMILES | SKKanGAS inh | TIM10 inh | tim10-1 inh | tim23-1 inh | Calb FLC | PfHsp90 yeast 2 | tim10-1 conf | TIM10 conf
Cc1c(O)cc2n(c1=O)-c1ccccc1C2(C)C | 19.0 | -7.5 | 9.5 | 8.1 | 2.0 | 0.2 | nt | nt
CCN(CC)Cc1cc2[nH]c3c4ccc(Cl)cc4ncc3c2cc1OC | -2.2 | 68.0* | 57.1* | 33.9 | -22.7 | -24.6 | 50.0* | 35.0*
CCOC(=O)c1cnc2c(ccc3ccccc32)c1NCCCN(C)C | -4.6 | 80.8* | 49.5* | 45.8 | 9.5 | -15.6 | 64.9* | 79.8*
CC(C)(C)NC(=O)c1ccc(COc2ccc(Cl)cc2Cl)o1 | 8.4 | 27.1 | 24.5 | 34.2 | 4.0 | -11.3 | nt | nt
Cc1ccc2nc(-c3ccccc3)c(CN3CCN(c4ccccc4F)CC3)n2c1 | -4.8 | 50.6* | 56.0* | 49.4 | -0.3 | -16.6 | 42.3* | 37.2*
CCOC(=O)CSC1=NC(=O)/C(=C\c2ccc(OC(C)=O)cc2)S1 | -4.4 | 51.2* | 69.0* | 46.0 | 17.8 | 4.8 | 68.8* | 62.8*
CC(C)(C)OC(=O)N/N=C/c1cccn1-c1ccc([N+](=O)[O-])cc1 | -1.7 | 17.4 | 19.3 | 24.2 | -1.9 | 11.8 | nt | nt
Cc1ccc(NC(=S)NNC(=O)C2CC2c2ccc(C)cc2)cc1 (stereo not given) | 5.6 | 40.4* | 41.4* | 17.3 | 3.3 | 23.9 | 27.0 | 17.2
O=C(c1cc(-c2ccco2)on1)N1CCN(C(c2ccccc2)c2ccccc2)CC1 | 5.7 | 67.2* | 61.7* | 30.3 | -8.7 | -13.8 | 62.3* | 58.5*
O=C(O)c1ccc(COc2ccccc2C=C2C(=O)c3ccccc3C2=O)cc1 | 0.6 | 27.0 | 40.0 | 28.4 | -2.4 | -0.5 | 9.2 | nt
COCCOC(=O)C1=C(C)N(c2ccccc2)C(=S)NC1c1ccccc1C(F)(F)F (stereo not given) | 12.8 | 7.9 | 23.1 | 26.6 | 27.5 | 33.3 | nt | nt
O=c1oc2ccccc2nc1/C=C(O)/C=C\c1ccccc1 | -15.9 | 45.3* | 57.5* | 39.0 | 23.8 | nt | 46.5* | 44.1*
COc1cccc(Nc2nc(N)nc(-c3oc4ccccc4c3C)n2)c1 | 6.6 | 14.6 | 17.8 | 7.6 | 38.1 | 13.6 | nt | nt
CCOC(=O)/C=C/C(=O)OCC(=O)Nc1ccc(OC)c(Cl)c1 | -4.2 | 44.1* | 53.4* | 39.7 | -6.8 | -11.6 | 40.8* | 36.1*
CCCN1C(=O)/C(=C/c2ccc(C)s2)NC1=S | -30.1 | 45.2* | 46.5* | 36.3 | 29.4 | -1.5 | 12.2 | 40.5*
Cc1ccc(S(=O)(=O)NC(=O)c2ccccc2C)cc1 | -0.1 | 9.9 | -6.2 | -0.1 | 1.4 | 7.3 | nt | nt
O=c1ccc(-c2ccc(S(=O)(=O)Nc3ccc(F)cc3)s2)n[nH]1 | -1.3 | 5.4 | 5.2 | -6.9 | 4.6 | -3.0 | nt | nt
COc1ccc2cc3cc(C(=O)NCCCN4CCOCC4)oc3nc2c1 | 14.4 | 78.8* | 58.0* | 45.3 | 16.1 | 24.1 | 66.6* | 80.8*
CC(C)c1onc(C(=O)Nc2cccc(Cl)c2)c1[N+](=O)[O-] | 6.0 | 41.4* | 45.0* | 36.8 | 63.7 | -6.6 | 36.8* | 39.0*
COC(=O)c1c(C)n(-c2ccc(C)cc2)c2ccc(O)cc12 | nt | 26.1 | 27.3 | 32.5 | 69.5 | -2.9 | nt | nt
COC(=O)COc1ccccc1C(N)=O | -4.1 | -4.6 | -1.7 | 10.4 | -10.8 | 12.1 | nt | nt
O=C(NC(=S)Nc1ccccc1N1CCCC1)c1cccc(F)c1 | -5.3 | 52.1* | 52.0* | 31.5 | 15.1 | -13.3 | 28.8 | 48.3*
O=C(CNc1cccc(C(F)(F)F)c1)N/N=C/c1cccc(Br)c1 | 7.0 | 48.6* | 43.6* | 18.4 | 0.5 | -28.3 | 24.5 | -28.1
COc1ccc(S(=O)(=O)N2CCC3CC2c2cc(N4CCOCC4)ccc23)cc1 (stereo not given) | nt | nt | nt | nt | nt | -5.3 | nt | nt
COc1ccccc1-c1cc(C(F)(F)F)nc(S(=O)(=O)CCCC(=O)N2CCCCC2C)n1 (stereo not given) | -3.9 | 40.6* | 42.0* | 38.8 | -1.9 | 35.6 | 14.0 | -1.4
SMILES | SKKanGAS inh | TIM10 inh | tim10-1 inh | tim23-1 inh | Calb FLC | PfHsp90 yeast 2 | tim10-1 conf | TIM10 conf
O=C(CCC(=O)c1ccc(F)cc1)Nc1cccc(Br)c1 | -0.7 | -6.6 | 1.4 | 9.8 | -16.7 | 4.3 | nt | nt
CCS(=O)(=O)N1Cc2ccccc2CC1C(=O)NC(C)C12CC3CC(CC(C3)C1)C2 (stereo not given) | 1.1 | 46.5* | 41.1* | 35.2 | 3.8 | -13.0 | 30.5* | -16.6
COc1ccc(OC)c2c1C(=O)C(Cl)=C(Cl)C2=O | 34.0 | 96.4* | 91.1* | 24.0 | -3.3 | 110.0* | 93.7* | 99.3*
Cc1cc(Sc2ccc([N+](=O)[O-])cn2)ccc1Br | -0.9 | -6.5 | -14.6 | -3.4 | -1.1 | -6.1 | nt | nt
C=CCn1c(COc2ccc(Cl)cc2)nnc1SCC(=O)N/N=C/c1cccc(O)c1 | 5.6 | -8.0 | -8.3 | -2.5 | -21.4 | -1.5 | nt | nt
COC(=O)C12CCC(C)(c3nc4ccccc4nc31)C2(C)C (stereo not given) | 0.6 | 19.8 | 26.7 | 8.2 | 1.8 | 34.2 | nt | nt
COc1ccc(N(CCCN2C(=O)c3cccc4cccc(c34)C2=O)C(=O)c2ccncc2)cc1 | 1.7 | 15.3 | 24.5 | 29.8 | -4.3 | -11.6 | nt | nt
COc1ccc(C(=O)N/N=C(\C)c2ccccn2)cc1OC | 37.8 | 11.0 | 25.9 | 12.0 | -0.3 | -4.7 | nt | nt
O=C(Nc1ccc(Cl)c([N+](=O)[O-])c1)ONC1=NCCCCC1 | 1.2 | 54.1* | 78.1* | 41.5 | -4.4 | -1.2 | 76.9* | 46.0*
CN1CCN(Cn2cc(/C=C/C(=O)c3ccccc3)c3ccccc32)CC1 | -15.3 | 66.7* | 61.6* | -61.4 | 19.2 | 14.6 | 0.2 | 65.2*
CC(C)c1nc2cc(C(=O)N3CCN(c4cnccn4)CC3)ccc2o1 | 4.7 | 4.2 | 5.5 | 4.1 | -3.3 | 15.3 | nt | nt
Oc1ccc(Br)cc1C=Nc1ccc(Cl)cc1 | 14.5 | 18.0 | 17.3 | 48.0 | -12.7 | -26.0 | nt | nt
COc1ccc2[nH]c3c(=O)n4c(nc3c2c1)SCC4 | 5.2 | 40.1* | 44.6* | 28.1 | 6.8 | -22.4 | 36.6* | 17.6
CCOc1cc(-c2noc(N)c2C#N)cc(OCC)c1OCC | -11.0 | 67.0* | 67.7* | 47.5 | 19.8 | 6.4 | 60.8* | 58.2*
Cc1ccc(NC(=O)c2ccc([N+](=O)[O-])s2)cc1S(=O)(=O)N1CCOCC1 | nt | 10.2 | -8.1 | 8.6 | nt | -2.2 | nt | nt
N#C/C(=C\C=C\c1ccccc1[N+](=O)[O-])C(=O)NC1CCCCC1 | -1.2 | 43.0* | 55.2* | 29.9 | 40.0 | nt | 47.2* | 53.0*
N#CC1(C#N)[C@@H](C(=O)C23CC4CC(CC(C4)C2)C3)C12CCOCC2 | -4.9 | 43.9* | 56.7* | 30.9 | -20.3 | 15.1 | 48.3* | -6.5

Compound activity as filed in PubChem BioAssay.
